# Screens deposited in PubChem BioAssay by National Center for Advancing Translational Sciences (NCATS).
# D1 PAM – human D1 dopamine receptor positive modulation | hit rate 0.036% among 360,000 | P21728 | AID 504651 | potentiation, % at 10 µM | HEK293 TREx D1 cells, calcium flux, dopamine EC20 potentiation; in the data active = potentiation above about 30%; also: 0% is about no effect
# TRHR agonist – activates the human TRH receptor; activation, % at 2 µM; AID 493084; hit rate 0.18% among 360,000; P34981; TRHR cells, calcium flux fluo-8, FDSS agonist mode; also: 0% is about no effect
# Target sequence (P34981 whole entry, looked up): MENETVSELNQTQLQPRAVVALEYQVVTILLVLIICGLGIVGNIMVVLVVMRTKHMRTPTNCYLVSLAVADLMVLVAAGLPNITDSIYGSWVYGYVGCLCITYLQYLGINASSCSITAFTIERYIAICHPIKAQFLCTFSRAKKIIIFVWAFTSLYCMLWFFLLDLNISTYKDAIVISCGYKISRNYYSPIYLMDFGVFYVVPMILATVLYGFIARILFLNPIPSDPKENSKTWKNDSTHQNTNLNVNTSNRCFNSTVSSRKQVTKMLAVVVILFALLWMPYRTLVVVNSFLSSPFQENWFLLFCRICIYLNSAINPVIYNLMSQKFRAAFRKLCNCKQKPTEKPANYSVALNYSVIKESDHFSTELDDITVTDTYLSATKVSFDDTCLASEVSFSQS
#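 Fluo-8-loaded TRHR cells; 10 s baseline, compound added, kinetic Ca2+ fluorescence read 1/s, agonist mode.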
# TRHR PAM – allosterically enhances the human TRH receptor; TRHR cells, fluo-8 calcium fluorescence, EC20 TRH enhancement; hit rate 0.66% among 360,000; enhancement, % at 2 µM; in the data active = enhancement above about 30%; also: 0% is about no effect
#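 Enhancer read-out: after compound pinning and an initial kinetic agonist-mode read, an EC20 of TRH (10 nM final) was injected and fluo-8 calcium signal (Ex 480/Em 530) followed at 1 s/cycle for 100 cycles in TRHR-expressing cells.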
# D1 antag – blocks dopamine activation of the human D1 receptor | AID 504652 | HEK293 TREx D1 cells, calcium flux, dopamine EC80; stronger effect = lower value | activity change, negative = inhibition, % at 10 µM | hit rate 3.2% among 360,000; in the data active = activity change below about -30%; also: % is scaled to controls: 0 for no effect and ±100 for the full control effect
#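 Allosteric or orthosteric antagonism assessed as attenuation of the calcium response to EC80 dopamine, added 180 s after compound, in induced HEK293 Trex D1 cells loaded with no-wash calcium dye.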
# D1 ag – human D1 receptor agonism; P21728; HEK293 T-REx D1 cells, calcium flux, agonist mode; activation, % at 2 µM; hit rate 1% among 360,000; also: 0% is about no effect
#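 Agonism was scored from calcium flux recorded over 180 s (1 read/s) after pintool compound addition, following a 10-cycle baseline. Cells were inducible force-coupled HEK293 TREx D1, plated overnight at 30 C and loaded with no-wash calcium dye.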
# * = called active by the depositor; x = not tested or not shown. Rows were chosen to be rich in hits. Some 4.7% of all compounds tested hit in one or more screens of this group. Rule as the data show it, unless noted: active = activation above about 30%; inactive = the rest.
SMILES,D1 PAM,TRHR agonist,TRHR PAM,D1 antag,D1 ag
O=C(CC1N=C2c3ccccc3N=C(SCC(=O)Nc3cccc(C(F)(F)F)c3)N2C1=O)NCc1cccs1 (stereo not drawn),3,0,-12,13,1
COc1ccc(Cl)cc1NS(=O)(=O)c1ccc2c(c1)NC(=O)CC(=O)N2,-1,0,-2,-3,1
NNC(=O)C(C(=O)OCc1ccccc1)c1ccccc1 (stereo not drawn),-1,2,2,0,2
CCOC(=O)c1c(CSC(=N)N)n(-c2ccc(Br)cc2)c2cc(Br)c(OC(C)=O)cc12,9,2,0,2,40*
CCC(=O)NC(c1ccc(Br)o1)c1cc(Cl)c2cccnc2c1O (stereo not drawn),4,30*,4,15,89*
COc1ccccc1OCCNC(=O)c1ccc(C)c(S(=O)(=O)N2CCOCC2)c1,-7,0,13,-6,30*
COc1ccc(CNC(=O)CCSc2ccc(F)cc2)cc1OC,-4,0,0,-40*,2
O=C(c1cc(C2CC2)nn1-c1ccccc1)N1CCN(c2ccc(O)cc2)CC1,12,-1,30*,2,2
Cc1nn(-c2ccc(N3CCCCC3)nn2)c(C)c1CCC(=O)NCc1ccc(Cl)cc1,-3,-1,-2,-15,6
Cc1c(-c2nsc(NC(=O)c3ccc(Cl)cc3)n2)nnn1-c1ccc(C(C)C)cc1,-1,0,1,-15,5
COc1ccc(-c2c(C)nn3c(N4CCN(c5ccccc5)CC4)cc(C)nc23)cc1OC,2,0,6,0,0
CCOC(=O)c1c(C)[nH]c(C(=O)CN(C)CC(=O)Nc2ccccc2Cl)c1C,-11,0,-4,-41*,5
C/C(CCc1ccco1)=N\NC(=O)CNc1c(Br)cc(Br)cc1Br,-2,1,26,-44*,4
COc1ccc(/C=C(\NC(=O)c2ccccc2)C(=O)NCc2ccco2)cc1,-2,0,-11,-31*,2
COc1ccc(NC(=O)N2CCC(c3nc(-c4cccs4)no3)CC2)cc1,-6,0,-2,-22,1
Cc1cc(C)nc(/N=C(\N)Nc2ccc(C(C)C)cc2)n1,0,7,-1,-23,35*
CC(OC(=O)c1cccc(S(=O)(=O)Nc2cccc(C(F)(F)F)c2)c1)C(=O)Nc1ccc2c(c1)OCCO2 (stereo not drawn),-9,-2,0,-36*,4
Cc1c(C(=O)NCc2ccc(Cl)cc2)sc2nc3n(c(=O)c12)CCCC3,2,1,19,3,3
O=C(CSc1nc(=O)n(Cc2ccco2)c2c1CCC2)NCc1ccccc1Cl,1,0,-15,x,3
CN(CC(=O)Nc1ccccc1C(F)(F)F)C(=O)c1cccc(-n2cccc2)c1,-7,0,6,-11,3
COC(=O)NC1c2ccccc2Oc2ccccc21,-8,-1,4,0,75*
CC(c1ccccc1)C1CC(=O)N(CC(=O)O)C1=O (stereo not drawn),-7,0,11,-32*,6
COc1cc(NC(=O)Cc2cccs2)c(C(=O)O)cc1OC,-3,0,-4,-32*,2
Clc1ccc(OCCCCCN2CCCC2)c(Br)c1,-6,0,1,-10,73*
CCOc1ccc(NC(=O)Cn2c(=O)n(-c3ccccc3)c(=O)c3c4c(sc32)CCCC4)cc1,1,1,2,2,2
SMILES,D1 PAM,TRHR agonist,TRHR PAM,D1 antag,D1 ag
S=C(NCc1ccco1)Nc1ccc(Cl)cc1,-5,1,-1,-31*,21
CN(C)CCOc1ccc2c(c1)Sc1ccccc1CC2=O,-12,1,-5,-30*,11
COc1ccc(-c2nc3ccccc3s2)cc1NC(=O)c1ccccc1OC,-3,-1,34*,-5,3
CCOC(=O)C1(CC2CC2)CCN(S(=O)(=O)/C=C/c2ccccc2)CC1,-11,0,-3,-80*,9
CC(=O)N1CCc2c(sc(NC(=O)CSc3ccc(F)cc3)c2-c2nc3ccccc3s2)C1,-2,0,-3,x,2
Cc1cc(-n2c(C)nc3ccccc3c2=O)ccc1NC(=O)c1ccc(C)c([N+](=O)[O-])c1,-2,-1,2,x,1
Cc1cccc(-c2noc(-c3cc(C(C)C)[nH]n3)n2)c1,-3,5,-6,-9,42*
COc1ccc(OC)c(-c2csc(NC(=O)Cc3ccccc3OC)n2)c1,x,1,17,-11,4
Cc1nn(C(=O)c2ccc(Cl)cc2)c(C)c1S(=O)(=O)N1CCCCCC1,0,0,-5,5,1
Cc1ccc(N(Cc2cccs2)C(=O)c2ccco2)cc1,1,0,-3,-5,-2
COC(=O)c1c(SC)nc2ccccc2c1OCc1ccccc1Cl,1,1,-1,3,20
O=C(OCCN1C(=O)c2cccc3c(N4CCOCC4)ccc(c23)C1=O)c1ccccc1Cl,24,0,12,-25,167*
C/C=C(/C)C(=O)Nc1cccc(C2=NOC3(C2)C[C@@H](C(N)=O)N(C(=O)CC)C3)c1 (stereo partly drawn),-9,0,-12,-7,1
CCCOc1ccc(C(=O)NNC(=S)NC(=O)c2ccccc2)cc1,22,38*,2,-11,197*
CCN(c1ccccc1)c1nnc(NC(=O)Nc2cccc(Br)c2)s1,-1,-1,-17,-14,-2
CCN1CCN(C(c2cccc(Cl)c2)c2c(O)cc(C)n(CCOC)c2=O)CC1 (stereo not drawn),4,0,-6,-13,-1
CC(C)CNC(=O)COC(=O)c1n[nH]c2ccccc12,4,0,0,-51*,2
COCCCNc1c2c3c(cccc3[nH]c1=O)C(=O)c1ccccc1-2,x,0,17,-53*,809*
Cc1ccc(NC(=O)C2CCCN(S(=O)(=O)c3c(C)n[nH]c3C)C2)cc1Cl (stereo not drawn),2,3,-7,6,36*
CCOC(=O)c1c(-c2ccc(C)cc2)csc1NC(=O)c1cc(=O)c2cc(Cl)ccc2o1,-4,-1,16,-6,7
CN(C)CC/C=C1\c2ccccc2Sc2ccc(Cl)cc21,-3,1,-1,-82*,22
COCCn1c(CCC(=O)Nc2ccc(OC)c(OC)c2)nc2cccnc21,-1,0,1,12,2
Cc1ccc(CNC(=O)CSc2nc3ccsc3c(=O)n2-c2ccc(Br)cc2)cc1,-1,0,-8,12,6
Cc1ccc(C)c(NC(=O)CSc2nncn3c2cc2sccc23)c1,-2,0,-5,-7,3
